Test results reported in paper PMC7862700, “An all-to-all approach to the identification of sequence-specific readers for epigenetic DNA modifications on cytosine”.

Legend:
Assay in all cases: DAPPL (digital affinity profiling via proximity ligation, sequencing); 10 mM Tris-HCl pH 7.5, 50 mM NaCl, 1 mM DTT, 4% glycerol, room temperature, 30 min; GST-TFs on glutathione beads, 16-mer random dsDNA library, 0.1% formaldehyde crosslink after washing; high values mean tight binding
[1] = target: T1, FEV (Homo sapiens, UniProt Q99581 1-238); details: protein: recombinant; tags: N-terminal GST; dsDNA, one strand shown
T1 sequence: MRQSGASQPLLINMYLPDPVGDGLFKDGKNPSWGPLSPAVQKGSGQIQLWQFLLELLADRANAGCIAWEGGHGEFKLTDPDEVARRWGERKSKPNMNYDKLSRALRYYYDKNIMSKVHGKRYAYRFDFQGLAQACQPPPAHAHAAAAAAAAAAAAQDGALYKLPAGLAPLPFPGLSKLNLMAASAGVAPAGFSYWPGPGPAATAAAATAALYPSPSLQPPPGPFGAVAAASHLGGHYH
Summary of the method: (§1)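 In yeast, human transcription factors were expressed with a GST fusion, then pulled down on glutathione beads and given DNA barcodes. Pooled with a tag-only sample, they were exposed to 200 nmole of a 16-mer random double-stranded DNA library (Tris/NaCl/DTT/glycerol buffer, room temperature, 30 min), washed, crosslinked with 0.1% formaldehyde, proximity-ligated using BsaI/T4 ligase for 1 h at 37 °C, PCR-amplified and read on an Illumina NextSeq500. Each hexamer's frequency of reads for a factor, divided by the matching frequency for the tag-only sample, gives the binding signal.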

[2] = target: ETV5 (Homo sapiens, UniProt P41161 1-510); details: protein: recombinant; tags: N-terminal GST; dsDNA, one strand shown
Chain of ETV5 (P41161 whole entry): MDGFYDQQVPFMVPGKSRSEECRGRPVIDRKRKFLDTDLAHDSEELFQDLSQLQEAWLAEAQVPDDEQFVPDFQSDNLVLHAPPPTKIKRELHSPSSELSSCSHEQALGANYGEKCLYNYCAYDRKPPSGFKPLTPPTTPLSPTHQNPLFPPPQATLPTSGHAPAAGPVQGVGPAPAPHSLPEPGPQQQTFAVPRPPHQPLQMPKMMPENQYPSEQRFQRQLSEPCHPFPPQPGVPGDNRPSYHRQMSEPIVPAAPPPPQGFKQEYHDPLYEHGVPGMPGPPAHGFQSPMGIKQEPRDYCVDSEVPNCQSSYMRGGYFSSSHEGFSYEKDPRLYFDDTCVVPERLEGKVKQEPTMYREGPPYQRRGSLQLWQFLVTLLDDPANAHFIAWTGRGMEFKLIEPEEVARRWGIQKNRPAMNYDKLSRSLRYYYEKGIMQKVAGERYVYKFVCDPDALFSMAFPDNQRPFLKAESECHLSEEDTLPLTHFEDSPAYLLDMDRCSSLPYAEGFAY
Summary of the method: as §1

[3] = target: HSF1 (Homo sapiens, UniProt Q00613 1-529); details: protein: recombinant; tags: N-terminal GST; chain copies: 3; dsDNA, one strand shown
Chain of HSF1 (Q00613 whole entry): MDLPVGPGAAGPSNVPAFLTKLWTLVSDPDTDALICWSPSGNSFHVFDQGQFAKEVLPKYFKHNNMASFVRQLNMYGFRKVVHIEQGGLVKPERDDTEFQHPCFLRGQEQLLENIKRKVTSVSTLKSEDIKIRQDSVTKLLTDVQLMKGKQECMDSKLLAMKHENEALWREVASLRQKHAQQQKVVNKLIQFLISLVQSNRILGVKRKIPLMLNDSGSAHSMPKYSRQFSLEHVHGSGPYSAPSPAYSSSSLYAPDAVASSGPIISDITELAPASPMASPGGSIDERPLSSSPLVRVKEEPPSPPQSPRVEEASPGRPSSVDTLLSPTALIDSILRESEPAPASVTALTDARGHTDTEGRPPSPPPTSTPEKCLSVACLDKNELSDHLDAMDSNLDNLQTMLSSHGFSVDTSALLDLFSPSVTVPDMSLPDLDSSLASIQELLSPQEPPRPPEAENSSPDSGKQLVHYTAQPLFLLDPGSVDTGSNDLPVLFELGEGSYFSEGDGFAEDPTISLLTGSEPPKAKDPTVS
Summary of the method: as §1

[4] = target: T2, SPIC (Homo sapiens, UniProt Q8N5J4 1-248); details: protein: recombinant; tags: N-terminal GST; dsDNA, one strand shown
T2 sequence: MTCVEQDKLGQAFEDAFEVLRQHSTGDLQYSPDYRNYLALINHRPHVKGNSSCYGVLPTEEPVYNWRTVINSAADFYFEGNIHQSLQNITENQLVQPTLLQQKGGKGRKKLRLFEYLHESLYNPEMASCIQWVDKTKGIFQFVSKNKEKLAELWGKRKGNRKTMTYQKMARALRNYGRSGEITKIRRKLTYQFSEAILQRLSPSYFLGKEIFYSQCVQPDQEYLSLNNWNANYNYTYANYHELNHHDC
Summary of the method: as §1

[5] = target: ELF4 (Homo sapiens, UniProt Q99607 1-663); details: protein: recombinant; tags: N-terminal GST; dsDNA, one strand shown
Chain of ELF4 (Q99607 whole entry): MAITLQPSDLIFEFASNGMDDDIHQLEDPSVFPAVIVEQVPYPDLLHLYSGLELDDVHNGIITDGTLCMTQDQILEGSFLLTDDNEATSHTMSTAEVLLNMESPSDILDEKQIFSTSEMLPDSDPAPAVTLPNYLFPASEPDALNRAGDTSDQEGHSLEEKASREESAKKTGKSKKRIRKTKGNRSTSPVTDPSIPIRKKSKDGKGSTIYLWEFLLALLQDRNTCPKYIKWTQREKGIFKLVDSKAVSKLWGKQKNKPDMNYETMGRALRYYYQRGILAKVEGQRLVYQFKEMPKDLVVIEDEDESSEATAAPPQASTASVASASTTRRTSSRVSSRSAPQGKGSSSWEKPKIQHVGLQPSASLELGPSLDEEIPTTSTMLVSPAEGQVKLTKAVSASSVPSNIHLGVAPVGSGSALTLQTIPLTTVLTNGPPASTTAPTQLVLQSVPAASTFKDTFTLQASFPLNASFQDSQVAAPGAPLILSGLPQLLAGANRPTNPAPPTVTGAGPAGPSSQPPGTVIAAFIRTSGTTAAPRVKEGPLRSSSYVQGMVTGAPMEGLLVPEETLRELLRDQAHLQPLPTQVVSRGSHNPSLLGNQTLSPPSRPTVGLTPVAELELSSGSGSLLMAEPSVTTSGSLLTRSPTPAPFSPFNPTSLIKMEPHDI
Summary of the method: as §1

[6] = target: T3, ELK4 (Homo sapiens, UniProt P28324-2 1-405); details: protein: recombinant; tags: N-terminal GST; dsDNA, one strand shown
T3 sequence: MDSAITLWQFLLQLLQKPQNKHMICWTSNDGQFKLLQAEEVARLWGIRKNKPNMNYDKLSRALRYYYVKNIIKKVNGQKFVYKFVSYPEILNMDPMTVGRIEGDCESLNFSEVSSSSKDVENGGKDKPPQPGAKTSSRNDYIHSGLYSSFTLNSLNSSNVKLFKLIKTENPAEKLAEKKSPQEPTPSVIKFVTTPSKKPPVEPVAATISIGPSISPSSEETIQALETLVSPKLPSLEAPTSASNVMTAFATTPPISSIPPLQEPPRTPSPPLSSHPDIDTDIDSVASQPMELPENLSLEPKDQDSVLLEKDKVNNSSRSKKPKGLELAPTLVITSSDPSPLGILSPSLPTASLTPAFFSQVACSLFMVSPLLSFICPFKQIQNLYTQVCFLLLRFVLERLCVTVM
Summary of the method: as §1

[7] = target: T4, ETV2 (Homo sapiens, UniProt O00321 1-342); details: protein: recombinant; tags: N-terminal GST; dsDNA, one strand shown
T4 sequence: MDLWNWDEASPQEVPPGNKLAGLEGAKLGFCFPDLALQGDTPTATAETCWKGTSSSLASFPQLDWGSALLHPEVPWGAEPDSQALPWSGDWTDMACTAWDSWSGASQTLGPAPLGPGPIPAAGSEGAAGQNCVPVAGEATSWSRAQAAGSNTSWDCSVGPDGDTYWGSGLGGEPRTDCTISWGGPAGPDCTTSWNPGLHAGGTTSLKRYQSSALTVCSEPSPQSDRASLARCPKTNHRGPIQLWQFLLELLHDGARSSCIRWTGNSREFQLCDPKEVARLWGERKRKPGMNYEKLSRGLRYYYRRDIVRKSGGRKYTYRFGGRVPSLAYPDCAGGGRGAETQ
Summary of the method: as §1

[8] = target: T5, ELF3 (Homo sapiens, UniProt P78545 1-371); details: protein: recombinant; tags: N-terminal GST; dsDNA, one strand shown
T5 sequence: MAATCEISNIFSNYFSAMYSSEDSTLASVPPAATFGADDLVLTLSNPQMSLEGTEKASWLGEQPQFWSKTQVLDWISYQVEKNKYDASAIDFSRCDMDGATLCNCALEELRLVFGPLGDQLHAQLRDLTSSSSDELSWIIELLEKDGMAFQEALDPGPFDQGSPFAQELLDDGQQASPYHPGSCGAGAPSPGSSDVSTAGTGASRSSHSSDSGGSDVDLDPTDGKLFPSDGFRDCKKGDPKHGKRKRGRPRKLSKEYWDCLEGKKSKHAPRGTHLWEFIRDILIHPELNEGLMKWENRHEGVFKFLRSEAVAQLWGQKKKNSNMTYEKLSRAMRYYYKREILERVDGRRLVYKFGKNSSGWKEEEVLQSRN
Summary of the method: as §1

[9] = target: CRX (Homo sapiens, UniProt O43186 1-299); details: protein: recombinant; tags: N-terminal GST; dsDNA, one strand shown
Chain of CRX (O43186 whole entry): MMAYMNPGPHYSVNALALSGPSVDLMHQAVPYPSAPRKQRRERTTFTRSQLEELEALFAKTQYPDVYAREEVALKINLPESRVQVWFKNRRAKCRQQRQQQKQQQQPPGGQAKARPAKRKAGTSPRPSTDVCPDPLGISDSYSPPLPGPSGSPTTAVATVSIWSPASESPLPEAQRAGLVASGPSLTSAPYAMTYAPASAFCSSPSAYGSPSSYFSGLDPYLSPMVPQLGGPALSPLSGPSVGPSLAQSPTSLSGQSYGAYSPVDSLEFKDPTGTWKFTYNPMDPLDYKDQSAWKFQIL
Summary of the method: as §1

TAACCT
binding signal [1]: 1.3 fold enrichment (6-mer frequency, TF over GST control)
binding signal [2]: 1.29 fold enrichment (6-mer frequency, TF over GST control)
binding signal [3]: 1.44 fold enrichment (6-mer frequency, TF over GST control)
binding signal [4]: 1.17 fold enrichment (6-mer frequency, TF over GST control)
binding signal [5]: 1.33 fold enrichment (6-mer frequency, TF over GST control)
binding signal [6]: 1.46 fold enrichment (6-mer frequency, TF over GST control)
binding signal [7]: 1.13 fold enrichment (6-mer frequency, TF over GST control)
binding signal [8]: 1.29 fold enrichment (6-mer frequency, TF over GST control)
binding signal [9]: 1.67 fold enrichment (6-mer frequency, TF over GST control)
